Assay outcomes: PubChem BioAssay, ICCB-Longwood Screening Facility, Harvard Medical School
This excerpt belongs to a sample that is enriched for hits.
VACV E9 pol inh – vaccinia E9 polymerase processive synthesis inhibitors, primary screen, biochemical, absorbance; Vaccinia virus DNA polymerase (E9) processive complex; in vitro processive DNA synthesis, absorbance read-out; stronger effect = lower value; normalized absorbance, % (concentration not given with the values); 46,000 tested, 0.94% active; AID 493162, 2011; in the data active = normalized absorbance mostly below about 85%, no sharp cut-off; inactive = mostly above about 86%
Of the large screens only hits and unclear results are named; the others gave an inactive call; ! = not confirmed by another sample.

NC(CSCc1oc(-c2ccccc2)cc1C(=O)O)C(=O)O (configuration not stated)	VACV E9 pol inh 77.4
Cc1ccc(N2CCN(C(=O)C(c3ccccc3)c3ccccc3)CC2)cc1C	none
CCNc1cc(N(C)C)c2noc3c2c1C(=O)c1ccccc1-3	none
CC(C)n1c(CCCNC(=O)C(C)(C)C)nc2ccccc21	none
CC1=C(/C=C/C(C)=C/C=C/C(C)=C/C(=O)Nc2ccc(O)cc2)C(C)(C)CCC1	none
CCOC(=O)CSc1cc(Cl)c2cccc(C)c2n1	none
CN(C)c1ccc(NC(=O)c2c3c(nc4ccccc24)CCCC3)cc1	none
CC(=C/C(=O)O)/C=C/c1ccccc1	none
O=C(CSc1nc2ccccc2s1)NCCC12CC3CC(CC(C3)C1)C2	none
CC(=O)Nc1ccc(NC(=O)CCC(=O)c2ccccc2)cc1	none
CN(CCC#N)S(=O)(=O)c1ccc2[nH]cc(C(=O)O)c(=O)c2c1	none
CCN(CC)S(=O)(=O)c1ccc(NC2c3ccccc3C(=O)N2Cc2ccccc2)cc1 (configuration not stated)	none
N#Cc1c(-c2ccco2)cc(-c2cccs2)nc1OCc1ccc(F)cc1	none
CN(C)Cc1c[nH]c2ccccc12	none
CSCCC(C(=O)O)N1C(=O)/C(=C/c2ccc(O)cc2)SC1=S (configuration not stated)	none
CCc1c(C)nc2ccc(OC)cc2c1Cl	none
Cc1ccc(Sc2cnc3ccccc3n2)cc1	none
CCOc1cccc(=O)c2c(C)n(-c3ccc(OC)cc3)c(C)c12	none
O=C(O)c1ccc2c(c1)C1c3ccccc3CC1C(c1cccc(Cl)c1)N2 (configuration not stated)	none
COc1cc(C(=O)NCc2ccc(OCCN(C)C)cc2)cc(OC)c1OC	none
COC(=O)c1cccc(NC(N)=S)c1	none
CNCc1cc2ccccc2o1	none
O=C(CC1(O)C(=O)Nc2ccccc21)C1CC2C=CC1C2 (configuration not stated)	none
CN1CCc2c(-c3cccs3)nc(OCc3ccccc3Br)c(C#N)c2C1	VACV E9 pol inh 46
CCOc1cc2[nH]c(=S)n(CCCCC(=O)N3CCCCCC3)c(=O)c2cc1OCC	none
CC(C)N1CCN(C(=O)c2ccco2)CC1	none
COc1ccccc1C1CCN(C(=O)CSCc2cccc3ccccc23)CC1	none
CCCOC(=O)CN1C(=O)/C(=C/c2ccccc2)SC1=S	none
O=C(O)c1ccccc1SC/C=C/c1ccccc1	VACV E9 pol inh 83
CCOc1nc2ccccc2c(=O)[nH]1	none
CSc1sc2ccccc2[n+]1C	none
CCCCn1ccnc1C(=O)c1cc(Cl)cc(Cl)c1	none
O=C1Nc2ccccc2/C1=C/C=C/c1ccco1	VACV E9 pol inh 65.7
Cc1ccc(Cc2nn[nH]n2)cc1	none
CCC(C(=O)O)n1nc(C)c2sc3ccccc3c2c1=O (configuration not stated)	none
O=c1c2ccccc2nc(SCc2ccccc2F)n1CCc1ccccc1	none
CCOc1ncnc2sc(-c3ccccc3)cc12	none
CCN(CC)CCCC(C)Nc1c2ccc(Cl)cc2nc2ccc(OC)cc12 (configuration not stated)	VACV E9 pol inh 15
COC(=O)c1c2c(n3ccccc13)C(=O)c1ccccc1C2=O	VACV E9 pol inh 62
Cc1csc2sc(COC(=O)Nc3ccccc3)c(C)c12	none
Cc1cc(C)c2c(CC(=O)Nc3nc(C)c(C(=O)OCC(C)C)s3)coc2c1	none
O=C1NC(=S)N/C1=C\c1ccco1	none
CC(C)Nc1cc(Br)c2noc3c2c1C(=O)c1ccccc1-3	none
CCn1cc(C(=O)O)c(=O)c2cnc(N3CCNCC3)nc21	none
COC(=O)c1ccc(NC(=O)CSC(=S)N2CCOCC2)cc1	none
Cc1[nH]c2ccccc2c1N=CN(C)C	none
CC1=C/C(=C/c2ccco2)C(=O)O1	none
Cc1cccc(NC(=O)Nc2cccc(C)c2)c1	none
CC1=Nc2cc(C(=O)N(C)Cc3ccccc3)ccc2Sc2ccc(Cl)cc21	none
O=C(CCN1CCCC1)Nc1nc(-c2ccc(Cl)cc2)cs1	none
CSc1nc2ccc3nc(NC(=O)c4ccccc4Cl)sc3c2s1	none
COc1ccccc1-c1nn(-c2cccc(C(F)(F)F)n2)c(=O)o1	none
CC(=O)N[C@@H]1[C@@H](O)[C@H](O)[C@@H](CO)O[C@H]1O	none
Cn1c(CSCc2ccccc2)c(C#N)c2ccccc21	none
Cc1ccccc1-c1nsc(SCC(=O)NC2CCCCC2)n1	none
CCN(CC)CCCNc1nc2cc(OC)c(OC)cc2c2nc(-c3ccccc3)nn12	VACV E9 pol inh 33.7
CCC1(CC)Cc2ccccc2-c2[nH]c(=S)n(Cc3ccccc3)c(=O)c21	none
CCC(=O)N1CCN(c2ccc(NCc3ccccc3)cc2)CC1	none
COc1ccc(-c2nnc3sc(-c4ccc(Br)o4)nn23)cc1	none
O=C(CCC(=O)c1ccccc1)NCc1ccccc1	VACV E9 pol inh 66.7
O=C1NC(=S)S/C1=C/c1ccc(-c2cccc(C(F)(F)F)c2)o1	VACV E9 pol inh 80
CN(C)c1ccc(C(=O)OCC(=O)NC2CC2)cc1	none
CCOC(=O)CN1C(=O)/C(=C/c2ccccc2)SC1=S	VACV E9 pol inh 81.5
O=C(NCC1CCCO1)c1cc2sc3ccccc3c2s1 (configuration not stated)	VACV E9 pol inh 66
O=C1NC(=S)N(c2ccccc2)C(=O)/C1=C/C=C/c1ccco1	VACV E9 pol inh 52.9
CCOc1cccc2sc(NC(=O)CC)nc12	VACV E9 pol inh 87
O=C(Nc1nc(=S)ss1)c1ccccc1Cl	VACV E9 pol inh 69
CC(C)CCN1CC(C(=O)NC2CCCCCC2)CC1=O (configuration not stated)	none
Cc1c(C(N)=O)nnc2cc(-c3ccccc3)nn12	none
Cc1ccc(Sc2cn[nH]c2C)cc1	VACV E9 pol inh 73
CC1C2CC(C(S(=O)(=O)N3CCOCC3)/C2=N/O)C1(C)C (configuration not stated)	none
O=c1oc2ccc(Cl)cc2cc1-c1cn2ccccc2n1	none
c1ccc2nc(Sc3ncn[nH]3)c(Sc3ncn[nH]3)nc2c1	none
CS(=O)(=O)N1CCN=C1SCc1cccc2ccccc12	VACV E9 pol inh 50.6
Cc1ccc(/C=C2\N=C(c3ccccc3)OC2=O)o1	none
Clc1ccc2oc(-c3ccccc3)cc(=NCCN3CCOCC3)c2c1	none
Cc1ccc(NC(=O)CC(NCC2CCCO2)C(=O)O)cc1 (configuration not stated)	none
Cc1ccccc1S(=O)(=O)Cc1ccc(C(=O)n2ccnc2)o1	none
Cc1cccn2cc(CCNS(=O)(=O)c3ccc(Oc4ccccc4)cc3)nc12	none
O=C(Nc1cccc(C2=NCCN2)c1)Nc1cccc(C2=NCCN2)c1	VACV E9 pol inh 78
CCCC(NC1CCS(=O)(=O)C1)C(=O)O (configuration not stated)	none
Cc1cc(C(=O)N2CCN(C3c4ccccc4-c4ccccc43)CC2)c(C)o1	none
Oc1c(Cl)cc(Cl)cc1C=Nc1ccc2n[nH]nc2c1	none
CCNc1nc(SCC(=O)NC(=O)NCc2ccccc2)nc2sc3c(c12)CCN(C)C3	none
CCOC(=O)[C@H]1NC(=O)C[C@H]1c1ccccc1	none
O=C1NC(=O)N(c2ccccc2)C(=O)/C1=C/c1ccco1	none
O=C1CCC(=O)N1Nc1nc2ccccc2c2nc(-c3ccccc3)nn12	none
O/N=C/c1c(F)cccc1F	none
CNC1=C(c2ccc(C(F)(F)F)cc2)C(=O)C(c2ccccc2)O1 (configuration not stated)	none
CCc1cccc(NC(=O)c2sc(-n3cccc3)nc2C)c1	none
O=C(CNC(=O)c1ccc(Cl)cc1)c1ccc(Cl)cc1	none
COc1cccc(CNC(=O)c2[nH]c3cc(C)ccc3c2Sc2ccc(Cl)cc2)c1OC	none
CCOc1ccc(-c2nc3ccc(-c4nc5ccc(N6CCN(C)CC6)cc5[nH]4)cc3[nH]2)cc1	VACV E9 pol inh 23
Cc1ccc(C)c(CSC2=NCCN2C(=O)COc2ccccc2)c1	none
